This is part of a sample that, as a whole, favours compounds with a hit. Of some 79,000 tested, about 15% had one in any assay. Unmarked numbers belong to inactive results. Calls of active or inactive are those of the source. Cut-off read from the data, not from the text of the source: active = growth inhibition above about 70%; inactive = the rest.
Key:
[1] = NCI Yeast Anticancer Drug Screen. Data for the rad52 strain (AID 147);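 note: 0% = growth of vehicle-treated control cultures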; details: S. cerevisiae rad52 mutant growth inhibition, stronger effect = higher value
In short: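 Screen used a yeast mutant impaired in DNA repair. After compound exposure, growth was measured. Values reflect inhibition compared with vehicle-treated cells.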

[2] = NCI Yeast Anticancer Drug Screen. Data for the wt1 strain (AID 149);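 note: 0% = growth of vehicle-treated wt1 cultures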; details: S. cerevisiae wt1 strain (SPY 50644) growth inhibition, stronger effect = higher value
In short: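 Measured: growth of wt1 yeast under compound versus vehicle treatment, reported as inhibition.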

[3] = NCI Yeast Anticancer Drug Screen. Data for the rad50EPP+ strain (AID 151);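 note: 0% = growth of vehicle-treated control cultures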; details: S. cerevisiae rad50 mutant strain, stronger effect = higher value
In short: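 Exposing the rad50EPP+ strain to each compound, growth was compared with vehicle-only cultures to give inhibition.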

[4] = NCI Yeast Anticancer Drug Screen. Data for the mgt1 strain (AID 153); details: S. cerevisiae mgt1 mutant growth inhibition, stronger effect = higher value
In short: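 Genetically defined yeast (mgt1) treated with compound; inhibition of growth expressed against vehicle-treated controls.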

[5] = NCI Yeast Anticancer Drug Screen. Data for the rad50 strain (AID 155);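 note: 0% = growth of vehicle-only cultures of the same strain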; details: S. cerevisiae rad50 strain growth inhibition, stronger effect = higher value
In short: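 Growth of the mutant yeast was measured after compound exposure and referenced to vehicle-treated cultures.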

[6] = NCI Yeast Anticancer Drug Screen. Data for the mec2-1 strain (AID 157); details: S. cerevisiae mec2-1 strain, stronger effect = higher value
In short: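 Readout is yeast growth inhibition, normalised to vehicle-treated controls, in the mec2-1 strain exposed to compound.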

[7] = NCI Yeast Anticancer Drug Screen. Data for the rad14 strain (AID 159);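 note: 0% = growth of vehicle-treated control cultures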; details: S. cerevisiae rad14 strain growth inhibition, stronger effect = higher value
In short: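 Here, inhibition of yeast growth was measured after compound exposure, using a strain with a genetic defect in DNA damage repair and vehicle-treated cultures as the reference.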

[8] = NCI Yeast Anticancer Drug Screen. Data for the sgs1 mgt1 strain (AID 161);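 note: 0% = growth of cultures given vehicle only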; details: S. cerevisiae sgs1 mgt1 strain, stronger effect = higher value
In short: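 Yeast cells carrying a defined DNA-repair defect were exposed to test compounds. Growth inhibition was measured relative to vehicle-treated controls.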

[9] = NCI Yeast Anticancer Drug Screen. Data for the cln2 rad14 strain (AID 165);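 note: 0% = growth equal to vehicle treated cultures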; details: S. cerevisiae cln2 rad14 strain, stronger effect = higher value
In short: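 Relative to vehicle controls, growth inhibition of compound-treated cln2 rad14 yeast was recorded.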

[10] = NCI Yeast Anticancer Drug Screen. Data for the bub3 strain (AID 167); details: S. cerevisiae bub3 mutant strain, stronger effect = higher value
In short: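 Whole-cell yeast assay. The mutant strain was incubated with compounds, and growth inhibition was determined by comparison with vehicle-treated cells.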

[11] = NCI Yeast Anticancer Drug Screen. Data for the wt2 strain (AID 169);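 note: 0% = growth of vehicle-treated yeast cultures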; details: S. cerevisiae wt2 strain growth inhibition, stronger effect = higher value
In short: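 Values express reduction in yeast growth under compound treatment, referenced to vehicle-treated cells.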

[12] = NCI Yeast Anticancer Drug Screen. Data for the mlh1 strain (AID 171);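 note: 0% = growth of vehicle-treated control cultures of the same strain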; details: S. cerevisiae mlh1 strain growth inhibition, stronger effect = higher value
In short: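 Steps: expose the defined-mutant yeast strain to compound; expose a parallel culture to vehicle; measure growth; express compound effect as inhibition relative to the vehicle culture.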

[13] = NCI Yeast Anticancer Drug Screen. Data for the sgs1 strain (AID 173);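 note: 0% = growth of vehicle-only control cultures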; details: S. cerevisiae sgs1 mutant, stronger effect = higher value
In short: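 Treat defined-mutant yeast with compound; measure growth; calculate inhibition relative to vehicle-treated cells.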

[14] = NCI Yeast Anticancer Drug Screen. Data for the mlh1 rad18 strain (AID 175); details: S. cerevisiae mlh1 rad18 strain growth inhibition, stronger effect = higher value
In short: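 Test agents were incubated with a yeast strain of defined genotype (DNA damage repair defect). Inhibition of growth was derived by comparison with vehicle-exposed cultures.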

[15] = NCI Yeast Anticancer Drug Screen. Data for the rad18 strain (AID 177); details: S. cerevisiae rad18 mutant growth inhibition, stronger effect = higher value
In short: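 A genetically defined yeast mutant impaired in DNA damage repair was treated with test compounds, then its growth was measured against cultures receiving vehicle alone.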

[16] = NCI Yeast Anticancer Drug Screen. Data for the CLN2oe strain (AID 163);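 note: 0% = growth of vehicle-only control cultures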; details: S. cerevisiae CLN2oe strain, stronger effect = higher value
In short: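 Values reflect how much compound exposure reduced yeast growth, referenced to vehicle-exposed cells. Assay organism is a strain with a defined genetic change affecting cell-cycle control.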

[17] = at 5.0 µM (retest, dose inferred, filed as 0.5)
[18] = at 50.0 µM (retest, dose inferred, filed as 5.0)

For `O=[N+]([O-])c1cc(F)c(F)cc1Sc1cc(F)c(F)cc1[N+](=O)[O-]`, the growth inhibition ([1]; at 1.2 µM) was 6%, the growth inhibition ([1]; at 3.7 µM) was 37% and the growth inhibition ([1]; at 11.0 µM) was 92% (active). The growth inhibition ([1]; at 33.0 µM) was 98% (active), the growth inhibition ([1]; at 100.0 µM) was 97% (active) and the growth inhibition ([2]; at 1.2 µM) was -4%. For the same compound, the growth inhibition ([2]; at 3.7 µM) was 8%, the growth inhibition ([2]; at 11.0 µM) was 85% (active) and the growth inhibition ([2]; at 33.0 µM) was 98% (active). For the same compound, the growth inhibition ([2]; at 100.0 µM) was 98% (active), the growth inhibition ([3]; at 1.2 µM) was 30% and the growth inhibition ([3]; at 3.7 µM) was 68%. The growth inhibition ([3]; at 11.0 µM) was 96% (active), the growth inhibition ([3]; at 33.0 µM) was 98% (active) and the growth inhibition ([3]; at 100.0 µM) was 98% (active). For the same compound, the growth inhibition ([4]; at 1.2 µM) was -4%, the growth inhibition ([4]; at 3.7 µM) was 3% and the growth inhibition ([4]; at 11.0 µM) was 80% (active). The growth inhibition ([4]; at 33.0 µM) was 99% (active), the growth inhibition ([4]; at 100.0 µM) was 96% (active) and the growth inhibition ([5]; at 1.2 µM) was 6%. For the same compound, the growth inhibition ([5]; at 3.7 µM) was 27%, the growth inhibition [5, 17] was 66% and the growth inhibition ([5]; at 11.0 µM) was 91% (active). For the same compound, the growth inhibition ([5]; at 33.0 µM) was 98% (active), the growth inhibition [5, 18] was 98% (active) and the growth inhibition ([5]; at 50.0 µM) was 98.4% (active). The growth inhibition ([5]; at 100.0 µM) was 97% (active), the growth inhibition ([6]; at 1.2 µM) was -2% and the growth inhibition ([6]; at 3.7 µM) was 14%. The growth inhibition [6, 17] was -2%, the growth inhibition ([6]; at 11.0 µM) was 83% (active) and the growth inhibition ([6]; at 33.0 µM) was 99% (active). The growth inhibition [6, 18] was 98% (active), the growth inhibition ([6]; at 50.0 µM) was 98.5% (active) and the growth inhibition ([6]; at 100.0 µM) was 98% (active). The growth inhibition ([7]; at 1.2 µM) was 1%, the growth inhibition ([7]; at 3.7 µM) was 17% and the growth inhibition ([7]; at 11.0 µM) was 83% (active). The growth inhibition ([7]; at 33.0 µM) was 98% (active), the growth inhibition ([7]; at 100.0 µM) was 97% (active) and the growth inhibition [8, 17] was 64%. For the same compound, the growth inhibition [8, 18] was 98% (active), the growth inhibition ([8]; at 50.0 µM) was 98.3% (active) and the growth inhibition [9, 17] was 27%. The growth inhibition [9, 18] was 97% (active), the growth inhibition ([9]; at 50.0 µM) was 96.8% (active) and the growth inhibition ([10]; at 1.2 µM) was -3%. For the same compound, the growth inhibition ([10]; at 3.7 µM) was 5%, the growth inhibition [10, 17] was 49% and the growth inhibition ([10]; at 11.0 µM) was 76% (active). The growth inhibition ([10]; at 33.0 µM) was 98% (active), the growth inhibition [10, 18] was 97% (active) and the growth inhibition ([10]; at 50.0 µM) was 98.5% (active). The growth inhibition ([10]; at 100.0 µM) was 98% (active), the growth inhibition ([11]; at 1.2 µM) was 0% and the growth inhibition ([11]; at 3.7 µM) was 12%. For the same compound, the growth inhibition ([11]; at 11.0 µM) was 91% (active), the growth inhibition ([11]; at 33.0 µM) was 99% (active) and the growth inhibition ([11]; at 100.0 µM) was 96% (active). For the same compound, the growth inhibition ([12]; at 1.2 µM) was 0%, the growth inhibition ([12]; at 3.7 µM) was 7% and the growth inhibition ([12]; at 11.0 µM) was 90% (active). The growth inhibition ([12]; at 33.0 µM) was 99% (active), the growth inhibition ([12]; at 100.0 µM) was 97% (active) and the growth inhibition ([13]; at 1.2 µM) was 6%. For the same compound, the growth inhibition ([13]; at 3.7 µM) was 32%, the growth inhibition ([13]; at 11.0 µM) was 92% (active) and the growth inhibition ([13]; at 33.0 µM) was 99% (active). The growth inhibition ([13]; at 100.0 µM) was 97% (active), the growth inhibition [14, 17] was 82% (active) and the growth inhibition [14, 18] was 97% (active). For the same compound, the growth inhibition ([14]; at 50.0 µM) was 98.6% (active), the growth inhibition ([15]; at 1.2 µM) was 38% and the growth inhibition ([15]; at 3.7 µM) was 69%. For the same compound, the growth inhibition ([15]; at 11.0 µM) was 94% (active), the growth inhibition ([15]; at 33.0 µM) was 98% (active) and the growth inhibition ([15]; at 100.0 µM) was 97% (active).

Work on `CCCCC/C(=C(\C#N)C(=O)OCC)c1ccccc1` yielded a growth inhibition ([1]; at 1.2 µM) of -2%, a growth inhibition ([1]; at 3.7 µM) of -1% and a growth inhibition ([1]; at 11.0 µM) of 1%. It also gave a growth inhibition ([1]; at 33.0 µM) of 7%, a growth inhibition ([1]; at 100.0 µM) of 9% and a growth inhibition ([2]; at 1.2 µM) of -2%. The growth inhibition ([2]; at 3.7 µM) was -2%, the growth inhibition ([2]; at 11.0 µM) was -1% and the growth inhibition ([2]; at 33.0 µM) was -4%. For the same compound, the growth inhibition ([2]; at 100.0 µM) was -4%, the growth inhibition ([3]; at 1.2 µM) was 3% and the growth inhibition ([3]; at 3.7 µM) was 3%. The growth inhibition ([3]; at 11.0 µM) was 13%, the growth inhibition ([3]; at 33.0 µM) was 26% and the growth inhibition ([3]; at 100.0 µM) was 78% (active). It also gave a growth inhibition ([4]; at 1.2 µM) of -3%, a growth inhibition ([4]; at 3.7 µM) of -2% and a growth inhibition ([4]; at 11.0 µM) of -3%. It also gave a growth inhibition ([4]; at 33.0 µM) of -2%, a growth inhibition ([4]; at 100.0 µM) of 7% and a growth inhibition ([5]; at 1.2 µM) of -1%. For the same compound, the growth inhibition ([5]; at 3.7 µM) was -1%, the growth inhibition [5, 17] was 7% and the growth inhibition ([5]; at 11.0 µM) was 4%. For the same compound, the growth inhibition ([5]; at 33.0 µM) was 7%, the growth inhibition [5, 18] was -4% and the growth inhibition ([5]; at 50.0 µM) was -7%. It also gave a growth inhibition ([5]; at 100.0 µM) of -6%, a growth inhibition ([6]; at 1.2 µM) of -7% and a growth inhibition ([6]; at 3.7 µM) of -5%. For the same compound, the growth inhibition [6, 17] was -5%, the growth inhibition ([6]; at 11.0 µM) was -3% and the growth inhibition ([6]; at 33.0 µM) was 0%. The growth inhibition [6, 18] was -4%, the growth inhibition ([6]; at 50.0 µM) was 28.4% and the growth inhibition ([6]; at 100.0 µM) was 6%. It also gave a growth inhibition [8, 17] of -1%, a growth inhibition [8, 18] of 33% and a growth inhibition ([8]; at 50.0 µM) of 36.5%. The growth inhibition ([16]; at 1.2 µM) was -2%, the growth inhibition ([16]; at 3.7 µM) was -5% and the growth inhibition ([16]; at 11.0 µM) was -5%. The growth inhibition ([16]; at 33.0 µM) was -4%, the growth inhibition ([16]; at 100.0 µM) was 4% and the growth inhibition [9, 17] was -7%. It also gave a growth inhibition [9, 18] of 13%, a growth inhibition ([9]; at 50.0 µM) of -99% and a growth inhibition ([10]; at 1.2 µM) of 0%. For the same compound, the growth inhibition ([10]; at 3.7 µM) was 2%, the growth inhibition [10, 17] was 1% and the growth inhibition ([10]; at 11.0 µM) was 6%. It also gave a growth inhibition ([10]; at 33.0 µM) of 11%, a growth inhibition [10, 18] of 7% and a growth inhibition ([10]; at 50.0 µM) of 52.4%. It also gave a growth inhibition ([10]; at 100.0 µM) of 14%, a growth inhibition ([11]; at 1.2 µM) of -3% and a growth inhibition ([11]; at 3.7 µM) of -4%. It also gave a growth inhibition ([11]; at 11.0 µM) of -3%, a growth inhibition ([11]; at 33.0 µM) of -3% and a growth inhibition ([11]; at 100.0 µM) of 1%.

Reference: PubChem BioAssay (NCI)
